Reference: PubChem BioAssay (Tox21)
Several values for one entry are separate records, joined by “and”; a condition that tells them apart may be missing. Identical values can stand only once. Some structures have more than one record in an assay (separate samples or runs), and their calls can disagree. Activity calls are given as the source filed them. Where a call stands in place of a potency, no number is given. Unless noted, calls follow the shape of the dose curve; as a rule, active = well fitted curve in the direction sought with a large enough effect in the repeat runs; inconclusive = weak or mixed curves; inactive = no such curve, though single readings can be large; an effect the other way counts as inactive or inconclusive.

Columns and labels:
[1] = qHTS assay to identify small molecule antagonists of the glucocorticoid receptor (GR) signaling pathway - cell viability counter screen (AID 720693); also: nearly all actives have a fitted effect of over 55% in size
[2] = qHTS assay for identifying genotoxic compounds that show differential cytotoxicity against isogenic chicken DT40 cell lines with known DNA damage response pathways - wild type cell line (AID 743012); also: nearly all actives have a fitted effect of over 60% in size; also: potency is read from the fitted curve at half-maximal effect
How it was run: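 Cytotoxicity in repair-proficient parental chicken DT40 cells serves as the comparator for Rad54/Ku70- and Rev3-deficient lines. Cells were exposed to compounds for 40 h at 37 C/5% CO2, and ATP-based luminescence (CellTiter-Glo) measured viability.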

[3] = qHTS assay for identifying genotoxic compounds that show differential cytotoxicity against isogenic chicken DT40 cell lines with known DNA damage response pathways - Rad54/Ku70 mutant cell line (AID 743015); also: nearly all actives have a fitted effect of over 60% in size; also: potency is read from the fitted curve at half-maximal effect
[4] = qHTS assay to identify small molecule antagonists of the androgen receptor (AR) signaling pathway - cell viability counter screen (AID 743033; also: nearly all actives have a fitted effect of over 45% in size; also: potency is read from the fitted curve at half-maximal effect)
[5] = qHTS assay to identify small molecule antagonists of the androgen receptor (AR) signaling pathway using the MDA cell line - cell viability counter screen (AID 743041; also: nearly all actives have a fitted effect of over 45% in size)
How it was run: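 Compound exposure lasted 16 h at 37C in MDA-kb2 AR-luc cells stimulated with R1881. Protease-based CellTiter-Fluor reagent was applied for the final 30 min and fluorescence measured.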

[6] = qHTS assay to identify small molecule antagonists of the thyroid receptor (TR) signaling pathway - cell viability counter screen (AID 743064); also: nearly all actives have a fitted effect of over 50% in size; also: potency is read from the fitted curve at half-maximal effect
How it was run: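 In-well cytotoxicity read by CellTiter-Fluor (30 min, 37 C) following 23.5 h exposure of GH3 cells bearing a TRE-luciferase sensor. Compounds were added alongside 1 nM (final) T3 to drive TR transactivation.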

[7] = system: thyroid hormone receptor (rat, GH3 cells); assay: qHTS assay to identify small molecule agonists of the thyroid receptor (TR) signaling pathway (AID 743066; calls by dose curve)
[8] = qHTS assay to identify small molecule antagonists of the estrogen receptor alpha (ER-alpha) signaling pathway - cell viability counter screen (AID 743074; calls by dose curve; also: nearly all actives have a fitted effect of over 45% in size)
[9] = molecular target: Estrogen receptor (Homo sapiens) (UniProt P03372); assay: qHTS assay to identify small molecule agonists of the estrogen receptor alpha (ER-alpha) signaling pathway (AID 743075; calls by dose curve; also: potency is read from the fitted curve at half-maximal effect)
[10] = molecular target: Estrogen receptor (Homo sapiens) (UniProt P03372); assay: qHTS assay to identify small molecule agonists of the estrogen receptor alpha (ER-alpha) signaling pathway using the BG1 cell line (AID 743079); conditions: BG1Luc4E2 cells, ERE-luciferase agonist, 22 h; activation: at 70.3 µM (top of the series) unless noted; also: nearly all actives have a fitted effect of over 20% in size; also: potency is read from the fitted curve at half-maximal effect
[11] = qHTS assay to identify small molecule antagonists of the estrogen receptor alpha (ER-alpha) signaling pathway using the BG1 cell line - cell viability counter screen (AID 743081);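 also: compound given together with 17beta-estradiol as the ER stimulus; nearly all actives have a fitted effect of over 45% in size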
Aromatase (Homo sapiens) = Aromatase (Homo sapiens) (UniProt P11511); assay: qHTS assay to identify aromatase inhibitors (AID 743083); also: nearly all actives have a fitted effect of over 55% in size; also: potency is read from the fitted curve at half-maximal effect
[12] = qHTS assay to identify small molecule antagonists of the thyroid receptor (TR) signaling pathway (AID 743065); also: nearly all actives have a fitted effect of over 55% in size; also: potency is read from the fitted curve at half-maximal effect
How it was run: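 GH3.TRE-Luc rat pituitary cells (two TREs driving luciferase) were dosed with compound, then stimulated with 1 nM T3 (final) for 23.5 h at 37 C. ONE-Glo luminescence was the read-out, with CellTiter-Fluor fluorescence as the cytotoxicity counter-screen.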

[13] = qHTS assay to identify small molecule antagonists of the estrogen receptor alpha (ER-alpha) signaling pathway using the BG1 cell line (AID 743080; calls by dose curve;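 also: BG1 cells stimulated with 17beta-estradiol alongside compound; nearly all actives have a fitted effect of over 25% in size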; also: potency is read from the fitted curve at half-maximal effect)
How it was run: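 Endogenous full-length ER-alpha in BG1-Luc-4E2 cells drives a stably integrated 4×ERE luciferase gene; compounds were tested against 17beta-estradiol over 21.5 h, with luminescence and multiplexed viability fluorescence recorded.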

[14] = molecular target: Estrogen receptor (Homo sapiens) (UniProt P03372); assay: qHTS assay to identify small molecule antagonists of the estrogen receptor alpha (ER-alpha) signaling pathway (AID 743069; active = well fitted curve in the direction sought with a large enough effect in the signal ratio in the repeat runs, not every such curve was filed as active; inconclusive = weak or mixed curves, or effect the other way; inactive = no such curve, though single readings can be large or run the other way; the % refers to the signal ratio)
How it was run: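 In this cell-based reporter format, GripTite HEK293 cells harbouring ER-alpha-UAS-bla were grown overnight with 2% charcoal-stripped FBS, dosed with DMSO-dissolved compounds, then challenged with 17beta-estradiol. After 18 hr at 37C, beta-lactamase activity was detected by FRET fluorescence.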

Sequence of Aromatase (Homo sapiens) (P11511 whole entry, looked up): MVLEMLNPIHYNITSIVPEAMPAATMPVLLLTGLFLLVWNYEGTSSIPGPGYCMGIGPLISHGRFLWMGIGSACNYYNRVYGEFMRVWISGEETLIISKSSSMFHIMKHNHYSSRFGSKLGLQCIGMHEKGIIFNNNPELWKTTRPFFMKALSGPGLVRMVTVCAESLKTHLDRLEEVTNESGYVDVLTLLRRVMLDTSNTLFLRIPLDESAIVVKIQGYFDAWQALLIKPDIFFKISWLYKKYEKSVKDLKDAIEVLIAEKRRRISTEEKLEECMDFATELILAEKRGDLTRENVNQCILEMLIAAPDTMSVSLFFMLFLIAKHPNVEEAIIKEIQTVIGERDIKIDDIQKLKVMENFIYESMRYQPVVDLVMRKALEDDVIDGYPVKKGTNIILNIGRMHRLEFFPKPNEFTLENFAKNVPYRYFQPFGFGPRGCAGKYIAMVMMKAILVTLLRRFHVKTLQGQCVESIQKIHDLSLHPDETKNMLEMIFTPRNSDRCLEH
Sequence of Estrogen receptor (Homo sapiens) (P03372 whole entry, looked up): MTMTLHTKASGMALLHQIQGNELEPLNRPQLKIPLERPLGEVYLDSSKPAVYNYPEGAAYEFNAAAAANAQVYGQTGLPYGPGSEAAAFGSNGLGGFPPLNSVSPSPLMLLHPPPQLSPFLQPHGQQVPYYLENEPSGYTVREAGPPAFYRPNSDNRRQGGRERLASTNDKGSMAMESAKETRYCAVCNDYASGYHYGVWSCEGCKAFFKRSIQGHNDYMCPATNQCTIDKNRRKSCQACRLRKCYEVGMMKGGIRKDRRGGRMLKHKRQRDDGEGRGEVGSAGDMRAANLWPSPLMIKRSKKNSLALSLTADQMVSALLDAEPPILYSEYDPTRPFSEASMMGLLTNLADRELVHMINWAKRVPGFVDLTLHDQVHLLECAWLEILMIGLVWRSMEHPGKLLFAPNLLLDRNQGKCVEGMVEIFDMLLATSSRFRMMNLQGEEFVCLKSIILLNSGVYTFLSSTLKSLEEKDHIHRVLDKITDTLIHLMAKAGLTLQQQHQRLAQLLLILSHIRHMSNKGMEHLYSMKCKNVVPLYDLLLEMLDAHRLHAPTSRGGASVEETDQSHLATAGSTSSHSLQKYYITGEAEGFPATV

SMILES: CC(C)(c1ccccc1)c1ccc(O)cc1
- Potency [1]: inactive
- Potency [2]: 21.7 µM (active)
- Potency [3]: 13.7 µM (active)
- Potency [4]: 38.6 µM (active) and 49 µM (active)
- Potency [5]: inactive
- Potency [6]: 48.2 µM (active) and 61.1 µM (active)
- Potency [7]: inactive
- Potency [8]: inactive
- Potency [9]: 4.33 µM [inconclusive] (active) and 3.89 µM [inconclusive] (active)
- Potency [10]: 1.08 µM (active) and 686 nM (active)
- Potency [11]: inactive
- Potency (Aromatase (Homo sapiens)): 30.4 µM (active) and 30.6 µM (active)

SMILES: CCCCCCCCCc1ccc(O)cc1
- Potency [3]: 30.9 µM (active)
- Potency [5]: inactive
- Potency [6]: 39 µM (active)
- Potency [12]: 30.9 µM (active)
- Potency [7]: inactive
- Potency [9]: inactive
- Potency [10]: 6.93 µM (active)
- Potency [13]: inactive
- Potency [11]: inactive
- Potency (Aromatase (Homo sapiens)): 49.1 µM (active)

SMILES: CCOP(=O)(OCC)OCC
- Potency [1]: inactive
- Potency [2]: inactive
- Potency [3]: inactive
- Potency [4]: inactive
- Potency [5]: inactive
- Potency [6]: inactive
- Potency [12]: inactive
- Potency [7]: inactive
- Potency [8]: inactive
- Potency [11]: inactive
- Potency (Aromatase (Homo sapiens)): inactive

SMILES: CCN(CC)C(=O)C(C)Oc1cccc2ccccc12 (stereo not given)
- Potency [1]: inactive
- Potency [2]: 10.9 µM (active)
- Potency [3]: 17.2 µM (active)
- Potency [5]: inactive
- Potency [6]: inactive
- Potency [7]: inactive
- Potency [14]: inactive
- Potency [8]: inactive
- Potency [9]: inactive
- Potency [10]: inactive
- Potency [11]: inactive
- Potency (Aromatase (Homo sapiens)): 34.4 µM (active)

SMILES: O=S(=O)(O)C(F)(F)C(F)(F)C(F)(F)C(F)(F)C(F)(F)C(F)(F)C(F)(F)C(F)(F)F
- Potency [1]: inactive
- Potency [2]: inactive and 54.5 µM (active)
- Potency [4]: inactive
- Potency [5]: inactive
- Potency [6]: 47.2 µM (active)
- Potency [12]: 51.9 µM (active) and 61.1 µM (active)
- Potency [7]: inactive
- Potency [8]: inactive
- Potency [11]: inactive
- Potency (Aromatase (Homo sapiens)): inactive

SMILES: ClC(Cl)(Cl)Br
- Potency [1]: inactive
- Potency [2]: inactive
- Potency [3]: inactive
- Potency [4]: inactive
- Potency [5]: inactive
- Potency [6]: inactive
- Potency [12]: inactive
- Potency [7]: inactive
- Potency [8]: inactive
- Potency [11]: inactive
- Potency (Aromatase (Homo sapiens)): inactive

SMILES: c1ccc(C2CO2)cc1 (stereo not given)
- Potency [1]: inactive
- Potency [2]: inactive
- Potency [3]: inactive
- Potency [4]: inactive
- Potency [5]: inactive
- Potency [6]: inactive
- Potency [8]: inactive
- Potency [11]: inactive
- Potency (Aromatase (Homo sapiens)): inactive

SMILES: c1ccc2c(c1)Nc1ccccc1S2
- Potency [1]: inactive
- Potency [3]: 40.9 µM (active)
- Potency [4]: inactive
- Potency [5]: inactive
- Potency [6]: inactive
- Potency [12]: inactive
- Potency [7]: inactive
- Potency [8]: inactive
- Potency [9]: inactive
- Potency [10]: 26.6 µM (active) and 38.6 µM (active)
- Potency [13]: inactive
- Potency [11]: inactive
- Potency (Aromatase (Homo sapiens)): inactive

SMILES: CN(C)c1ccccc1
- Potency [1]: inactive
- Potency [2]: inactive
- Potency [3]: inactive
- Potency [4]: inactive
- Potency [5]: inactive
- Potency [6]: inactive
- Potency [12]: inactive
- Potency [7]: inactive
- Potency [11]: inactive

SMILES: CC(C)COC(=O)c1ccccc1C(=O)OCC(C)C
- Potency [1]: inactive
- Potency [2]: 27.3 µM (active)
- Potency [3]: 48.6 µM (active)
- Potency [4]: inactive
- Potency [5]: inactive
- Potency [6]: inactive
- Potency [12]: inactive
- Potency [7]: inactive
- Potency [8]: inactive
- Potency [9]: 13.8 nM [inconclusive] (active) and inactive
- Potency [10]: 21.7 µM (active)
- Potency [13]: inactive
- Potency [11]: inactive
- Potency (Aromatase (Homo sapiens)): inactive

SMILES: CCCCOCC1CO1 (stereo not given)
- Potency [1]: inactive
- Potency [2]: inactive
- Potency [3]: inactive
- Potency [4]: inactive
- Potency [5]: inactive
- Potency [6]: inactive
- Potency [12]: inactive
- Potency [7]: inactive
- Potency [8]: inactive
- Potency [9]: inactive
- Potency [10]: inactive
- Potency [13]: inactive
- Potency [11]: inactive
- Potency (Aromatase (Homo sapiens)): inactive

SMILES: CN(C)P(=O)(N(C)C)N(C)C
- Potency [1]: inactive
- Potency [2]: inactive
- Potency [3]: inactive
- Potency [4]: inactive
- Potency [5]: inactive
- Potency [6]: inactive
- Potency [12]: inactive
- Potency [7]: inactive
- Potency [8]: inactive
- Potency [9]: inactive
- Potency [10]: inactive
- Potency [13]: inactive
- Potency [11]: inactive
- Potency (Aromatase (Homo sapiens)): inactive

SMILES: Cn1c(-c2ccccc2)cc(-c2ccccc2)[n+]1C
- Potency [1]: inactive
- Potency [2]: 12.2 µM (active) and 1.37 µM (active)
- Potency [3]: 4.32 µM (active) and 2.43 µM (active)
- Potency [6]: inactive
- Potency [12]: inactive
- Potency [7]: inactive
- Potency [14]: inactive
- Potency [9]: inactive
- Potency [13]: 30.6 µM (active)
- Potency [11]: inactive
- Potency (Aromatase (Homo sapiens)): 54.4 µM (active) and 54.5 µM (active)

SMILES: CCCCOCCOC(C)=O
- Potency [1]: inactive
- Potency [2]: inactive
- Potency [3]: inactive
- Potency [4]: inactive
- Potency [5]: inactive
- Potency [6]: inactive
- Potency [12]: inactive
- Potency [7]: inactive
- Potency [8]: inactive
- Potency [9]: inactive
- Potency [10]: inactive
- Potency [13]: inactive
- Potency [11]: inactive
- Potency (Aromatase (Homo sapiens)): inactive

SMILES: Brc1ccc(Br)cc1
- Potency [1]: inactive
- Potency [2]: inactive
- Potency [3]: inactive
- Potency [4]: inactive
- Potency [5]: inactive
- Potency [6]: inactive
- Potency [12]: inactive
- Potency [7]: inactive
- Potency [8]: inactive
- Potency [11]: inactive
- Potency (Aromatase (Homo sapiens)): inactive
